High-throughput results (PubChem)
A selection follows.
aSyn 5UTR act: Activators working through SNCA 5'UTR binding (MLPCN) | alpha-synuclein 5'UTR reporter, activators screen | activity score, % (tested at 7.5 µM), hits read low | 7.1% of 300,000 active; in the data active means activity score below about -60%
Starred values were filed as active, the others as inactive.

SMILES | aSyn 5UTR act
COc1ccc(OCc2cc(C(=O)N(C)CC3CCCCO3)no2)c(Cl)c1 (stereo not drawn) | -70.5*
CC(C)C(C(=O)Nc1nccs1)c1ccc(Cl)cc1 (stereo not drawn) | 58.4
Cc1cc(N)n2ncc(-c3ccc(F)cc3)c2n1 | -104.3*
CC(=O)Nc1cccc(-c2csc(Nc3ccccn3)n2)c1 | -120.0*
Cc1ccc(NC(=S)NC(=O)C2CCCC2)cc1C | -130.6*
CCSc1nnc(NC(=O)C(C)(C)C)s1 | -107.1*
Clc1ccc(CSc2snnc2-c2ccccc2)c(Cl)c1 | -120.8*
COC(=O)c1ccc2nc(-c3cccc(N)c3)cn2c1 | 60.9
O=c1oc2ccccc2nc1/C=C(O)/C=C/c1ccc(F)cc1 | -87.6*
S=C(Nc1ccc(Br)cc1)NC1CCCCC1 | -119.0*
Cn1c(CN2CCCCC2)nc2cc(NC(=O)c3ccc(Cl)cc3)ccc21 | -65.7*
N/C(=N\OC(=O)Cc1cccc2ccccc12)c1ccccn1 | -156.0*
Oc1ccc(CNc2ccccc2F)c2cccnc12 | 86.7
COc1ccccc1-c1nc(-c2ccncc2)no1 | -122.6*
O=C(Nc1nc2ccccc2[nH]1)c1cccc(Cl)c1 | -151.1*
Nc1[nH]c(N=NC(=O)c2ccc(F)cc2)c2ccccc12 | -147.1*
Cc1nc2ccc(NC(=O)c3sccc3C)cc2s1 | -163.7*
Cc1cc(Cl)c(O)c(-n2nc3ccccc3n2)c1 | -142.9*
Cc1ccc(NC(=O)c2cnn(-c3ccccc3)c2C)c(C)c1 | -212.4*
O=C(NCc1cccs1)Nc1ccc(Cl)cc1 | -98.5*
Cn1cccc1/C=N/NC(=O)c1cc2ccccc2cc1O | -82.3*
FC(F)Sc1ccc(NC(=S)NCC2CCCCC2)cc1 | -66.9*
CCN1C(=S)SC(=O)C1=C1C=C(C)OC(C)=C1 | -97.3*
Cc1ccc(NC(=O)c2cc(C)no2)cc1 | -74.9*
S=C(Nc1ccc(Cl)cc1)c1nc2ccccc2s1 | -126.7*
SMILES | aSyn 5UTR act
COc1ccc2sc3ccccc3c(=O)c2c1 | -169.7*
CCOC(=O)N1CCN(C(=O)CSCC(=O)Nc2nc(-c3ccc(Cl)s3)cs2)CC1 | -85.3*
COc1ccc(-c2cnnc(N/N=C/c3ccc(O)c(OC)c3)n2)cc1 | -95.1*
COc1ccc(Cl)cc1C(=O)Nc1nc2ccccc2[nH]1 | 89.1
CCCCc1nc2cc(C(=O)N3CCCC(COC)C3)ccc2o1 (stereo not drawn) | -86.2*
CCOC(=O)C1CCN(c2c(Nc3ccc4c(c3)OCCO4)c(=O)c2=O)CC1 | -78.0*
Cc1ccc(/C=C/C(=O)c2ccc(N3CCOCC3)cc2)s1 | -133.2*
COc1ccc(NC(=S)Nn2cnnc2)cc1OC | -95.3*
COc1cccc(NS(=O)(=O)NC(=O)c2c[nH]c3ccccc23)c1 | -63.2*
O=C(Nc1ccc2c(c1)OCO2)Nc1cnccn1 | -98.3*
c1ccc(CCNc2ncnc3nc[nH]c23)cc1 | -113.0*
O=C(Cc1ccccn1)c1ccc(Cl)cc1 | -164.2*
COc1ccc(Br)cc1/C=C/C(=O)Nc1ccc2ccccc2c1 | -91.2*
COc1ccc(/C=C2\SC(=O)N(CCNC(=O)C3=COCCO3)C2=O)cc1 | -128.9*
COc1ccccc1C(=O)Nc1nnc(SCC(=O)NCC2CCCO2)s1 (stereo not drawn) | -102.1*
Cc1cccc(Nc2ccc(NCc3ccccc3)nn2)c1 | -110.4*
Cc1ccc(SCCN2CCC(C)CCC2=O)cc1 (stereo not drawn) | -153.3*
O=C(Nc1cccc(Cl)c1)Nc1ccc2nccnc2c1 | -163.2*
Oc1ccccc1/C=N/N1CCN(c2ccccn2)CC1 | -114.9*
COc1cc(/C=C/C(=O)c2ccc([N+](=O)[O-])o2)ccc1O | 67.1
COc1ccc(N2CCN(C(=O)c3ccc(NS(=O)(=O)c4cccs4)cc3)CC2)cc1 | -75.3*
O=c1c2ccccc2nc2ccc(N3CCOCC3)nn12 | -84.8*
CC(=O)Nc1ccc(N/C=C/C(=O)c2ccco2)cc1 | -323.0*
Cn1cc(/C=N/n2cnc3scc(-c4ccccc4)c3c2=O)c2ccccc21 | 66.4
COc1cc(/C=C(\C#N)c2nc3ccccc3[nH]2)ccc1Oc1ccc([N+](=O)[O-])cn1 | -104.2*
SMILES | aSyn 5UTR act
O=C(Nc1nc(-c2cccs2)cs1)C1=COCCO1 | -173.3*
CC(C)CNc1nc(N)c([N+](=O)[O-])c(NCc2ccccc2)n1 | 77.0
O/N=C/c1cn(-c2ccccc2)nc1-c1ccc2c(c1)OCCO2 | -72.3*
O=C(Nc1ccc(N2CCOCC2)cc1)Nc1cnsn1 | -114.4*
CCCn1nnc(NC(=O)c2ccc(Cl)cc2Cl)n1 | -115.1*
CCOC(=O)c1sc(NC(=O)c2cc3c(s2)CCC(C)C3)nc1C (stereo not drawn) | -101.5*
CCCOC1CCCN(C(=O)CCc2nnc(Cc3cccc(C)c3)o2)C1 (stereo not drawn) | -163.6*
O=C(c1cccs1)N1CCc2ccccc21 | -156.7*
CCOc1cc(/C=C2\N=C(C)OC2=O)cc(Br)c1OCC(=O)OC | -64.0*
CCCCCN=Cc1c(C)[nH]n(-c2nc3ccccc3s2)c1=O | 62.5
CC(C)(C)c1ccc(C(=O)Nc2ncn[nH]2)cc1 | -134.3*
COc1cccc(CNc2nc3ccccc3n2C)c1O | -93.7*
Cc1cc(OCc2ccc(C(=O)n3cccn3)o2)ccc1Cl | -62.0*
O=C(COc1ccccc1)Nc1cccc(-c2nnc(-c3ccccc3)o2)c1 | -64.3*
Nc1nc(Cl)nc2ccc(Br)cc12 | -122.8*
CC1CCc2nc(NC(=O)C3CC3)sc2C1 (stereo not drawn) | -137.8*
Cc1cc(Br)ccc1-n1[nH]c(C)c(C=Nc2cccc3nsnc23)c1=O | -69.9*
O=C(O)c1ccc(N/N=C/C2=Cc3ccccc3OC2)cc1 | -136.4*
CC1CCc2c(sc3ncn(CCO)c(=O)c23)C1 (stereo not drawn) | -115.9*
Cc1ccc2nc(N(CCN(C)C)C(=O)c3cc(Cl)sc3Cl)sc2c1 | -133.5*
Cc1cccc(C(=O)Nc2ccc(N3CCN(S(C)(=O)=O)CC3)cc2)c1 | -84.1*
Cc1cc(C(=O)NNC(=O)c2ccc(Cl)cc2Cl)c(C)o1 | -76.2*
CC1CCN(c2ccc(NC(=O)c3cccnc3)cc2)CC1 | -148.7*
COc1ccccc1-n1cc([C@@H]2C[C@H]3CN(c4ccccc4)C(=O)[C@]34CCCN24)cn1 | -361.9*
CCCCOc1ccc(-c2csc(N)n2)cc1[N+](=O)[O-] | -140.9*
SMILES | aSyn 5UTR act
COc1ccc(/C=C2\SC(=O)N(CCNC(=O)Cn3cnnn3)C2=O)cc1 | -186.6*
CC(C)c1ccc(CNc2ncc(Br)cn2)cc1 | -153.1*
Fc1cccc(CSc2nc3ccncc3[nH]2)c1 | -80.4*
Cc1ccc(C)c(NC(=S)c2ccc3ccccc3n2)c1 | -288.3*
O=C(Nc1cc(C(F)(F)F)ccc1N1CCOCC1)c1ccc2ccccc2n1 | -80.2*
Cn1c(-c2ccc(F)cc2)cnc1SCC(=O)Nc1ccccc1N1CCOCC1 | -193.4*
C/C(=N\Nc1cc(Cl)nc(C)n1)c1ccccc1 | -142.0*
Cc1ccc2[nH]c3c(c2c1)CC/C(=C/c1ccccc1)C3=O | -194.1*
Cc1ccc(C)c(OCc2cc(C(=O)N3CC[C@H](O)C3)no2)c1 | -126.6*
Cc1ccc(SCCC(=O)N2CCC(C)CC2)cc1 | -92.2*
O=C(Nc1cc2cc([N+](=O)[O-])ccc2oc1=O)c1cccs1 | -75.9*
Cc1nc(CC(=O)Nc2nc(-c3ccccc3)cs2)cs1 | -65.6*
FC(F)(F)c1ccc(N/N=C/c2cccnc2)nc1 | -115.2*
Cc1ccc(/C=C2\SC(=S)N(CCCC(=O)Nc3ccccn3)C2=O)cc1 | 106.8
CCOC(=O)c1ccc(NC(=O)C(CC)CC)cc1 | -98.4*
